Marburg entry inh: blocks Marburg virus binding to or entry into cells; Marburg virus pseudotyped entry inhibition, cell reporter; Potency, µM (highest dose often 37.8 µM), most hits filed as inhibitors; 1.8% of 300,000 active; calls by dose curve; tested in HEK293 cells
Cycloheximide cs: counter-screen for Shiga toxin inhibitors: cycloheximide protein synthesis inhibition; 12% of 300,000 active; AID 2314; cell reporter, cycloheximide protein synthesis inhibition counterscreen; max response, %; in the data active = max response mostly above about 13%, no sharp cut-off; inactive = mostly below about 14%; also: read at 38.3 µM for the half of the compounds with a filed dose
LASV entry inh: Lassa virus entry inhibition. 1.2% of 300,000 active. Potency, µM (titrated, usually from 37.9 µM), usual class: inhibitors. Lassa virus pseudotype entry inhibition, cell reporter; calls by dose curve; tested in HEK293 cells; also: nearly all actives have a fitted effect of over 50% in size
AMA1 RON2 block: inhibitors of Plasmodium falciparum AMA1-RON2 interaction; Potency, µM (doses to about 58.2 µM), hits mostly inhibitors; AlphaScreen AMA1-biotinylated RON2 peptide binding; 0.2% of 360,000 active; AID 720542; active = well fitted inhibition curve with a large enough effect; inconclusive = small, poorly fitted or top-dose-only effect; inactive = no such curve, though single readings can be large or run the other way; also: nearly all actives have a fitted effect of over 45% in size
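AMA1 (3D7) with his tag at 25 nM final met compounds first, then biotinylated RON2 peptide at 25 nM; detection used donor plus acceptor beads, 10 µg/mL apiece, read by AlphaScreen after 30 min at room temperature.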
Shiga toxin inh: inhibitors of Shiga toxin in Vero cells; Vero cells, Shiga toxin protein synthesis inhibition reporter; inhibition, % at 38.7 µM; 9.2% of 290,000 active; in the data active = inhibition mostly above about 28%, no sharp cut-off; inactive = mostly below about 43%
Large screens that a line does not name were inactive. The entries come from a sample that favours hits as a whole.

C=C(C)c1cccc(C(C)(C)NC(=O)Nc2cc(C)ccn2)c1	Marburg entry inh inconclusive, Cycloheximide cs 30, LASV entry inh inconclusive, Shiga toxin inh 92
O=C(O)c1ccccc1C(=O)Nc1ccccc1	LASV entry inh inconclusive
C=CCNC(=S)Nc1ccc2nsnc2c1	none
CCc1nc2c(OCCC3CCCCC3)cccn2c1N(C)C(=O)c1cccs1	none (no result: Marburg entry inh, Cycloheximide cs, LASV entry inh, Shiga toxin inh)
COc1cc(-c2ccc3c(=O)c4ccccc4n(C)c3c2)cc(OC)c1OC	Cycloheximide cs 10.7 (no result: Marburg entry inh, LASV entry inh)
CCOC(=O)c1ccc(NC(=O)Nc2ncc(Cl)cc2Cl)cc1	Cycloheximide cs 17 (no result: Marburg entry inh, LASV entry inh, AMA1 RON2 block)
COc1cc(C)nc(N2CCCC(C(=O)NC3CCC(C)CC3)C2)n1 (stereo not given)	Cycloheximide cs 32
COc1cc2c(cc1OC)CN(S(=O)(=O)/C=C/c1ccccc1)CC2	Marburg entry inh inconclusive, LASV entry inh 1.3µM
Cc1cc(OCC(=O)N2CCCN(C)CC2)ccc1Cl	Cycloheximide cs 16
COc1cc(C(=O)NC(C)Cc2ccccn2)ccc1OC1CCN(C(C)=O)CC1 (stereo not given)	none (no result: Marburg entry inh, LASV entry inh)
COc1ccc(Cc2nc(-c3cccs3)no2)cc1OC	Cycloheximide cs 24 (no result: Marburg entry inh, LASV entry inh)
CCOC(=O)c1c(CC(C)C)csc1NC(=O)c1ccccc1C(=O)O	none (no result: Marburg entry inh, LASV entry inh)
Cc1cccc(-n2c(C)cc(C=C3C(=O)c4ccccc4C3=O)c2C)c1	Marburg entry inh inconclusive, Cycloheximide cs 21
N/C(=N\OC(=O)COc1ccc(Cl)cc1Br)c1cccnc1	Cycloheximide cs 31, Shiga toxin inh 113
CN=c1scc(-c2ccccc2Br)n1/N=C/c1ccc[nH]1	Cycloheximide cs 29, Shiga toxin inh 86 (no result: Marburg entry inh, LASV entry inh, AMA1 RON2 block)
C/C(O)=C\c1nc2ccccc2oc1=O	Cycloheximide cs 25, Shiga toxin inh 47
CCCNC(=O)c1ccc(Cn2cc(-c3ccc(OC)cc3)nc2C(C)N)cc1 (stereo not given)	none (no result: Marburg entry inh, Cycloheximide cs, LASV entry inh, Shiga toxin inh)
CC(C)c1ccc(NC(=O)COC(=O)[C@@H]2CCCN2C(=O)c2cccs2)cc1	none (no result: Marburg entry inh, Cycloheximide cs, LASV entry inh, Shiga toxin inh)
COc1ccccc1N1CC(C(=O)Nc2ccccc2N2CCCC2)CC1=O (stereo not given)	none (no result: Cycloheximide cs, Shiga toxin inh)
O=C(CSc1nnc(-c2ccco2)o1)Nc1ccccc1Cl	Cycloheximide cs 16 (no result: Marburg entry inh, LASV entry inh)
CCCSc1nc(C)c(CC(=O)O)c(=O)[nH]1	none
O=C(CSc1ncccn1)N1CCCCCC1	none (no result: Marburg entry inh, Cycloheximide cs, LASV entry inh, Shiga toxin inh)
CC(=O)c1c(C)[nH]c(C(=O)OCC(=O)Nc2ccc(Cl)c(S(=O)(=O)N(C)C)c2)c1C	none (no result: Marburg entry inh, LASV entry inh)
O=C(Nc1ccc(CN2CCCCC2)cc1)c1ccc2c(c1)OCO2	Cycloheximide cs 20, Shiga toxin inh 34
c1ccc(CCn2nnc3ccccc32)cc1	Cycloheximide cs 50, Shiga toxin inh 189 (no result: Marburg entry inh, LASV entry inh)
C/C(Cl)=C\Cn1c(NCCc2ccccc2)nc2c1c(=O)n(C)c(=O)n2C	Marburg entry inh 3.7µM, LASV entry inh 4.6µM
O=C(Nc1ccc(N2CCCCC2)c(Cl)c1)c1cccnc1	Marburg entry inh 1µM, LASV entry inh 0.89µM, Shiga toxin inh 96
Cc1ccc(C(=O)COC(=O)Cc2ccccc2)cc1	Marburg entry inh inconclusive, Cycloheximide cs 46, Shiga toxin inh 77
CCOC(=O)C1(N(CC)CC)Sc2cc(C)ccc2NC1=O (stereo not given)	Marburg entry inh inconclusive, LASV entry inh inconclusive
O=C(N/N=C/c1ccccc1C(F)(F)F)c1ccc2nc[nH]c2c1	Cycloheximide cs 49, Shiga toxin inh 29 (no result: Marburg entry inh, LASV entry inh)
COC(=O)c1cc(NC(=O)c2ccc(F)cc2)cc(C(=O)OC)c1	none
O=Cc1cc2ccccc2nc1SCc1ccc(Cl)c(Cl)c1	Marburg entry inh 2.2µM, LASV entry inh inconclusive
COc1ccc(Br)c(C(=O)OCC(=O)NC2CCCCCCC2)c1	none (no result: Marburg entry inh, Cycloheximide cs, LASV entry inh, Shiga toxin inh)
COc1cccc(NC(=O)CCc2nc(-c3ccccc3F)no2)c1	Cycloheximide cs 17
O=Nc1c(O)[nH]c2c(Cl)c(Cl)ccc12	none (no result: Marburg entry inh, LASV entry inh, AMA1 RON2 block)
COc1ccc(CCNC(=O)c2cc(COc3c(C)cccc3C)on2)c(OC)c1	Cycloheximide cs 77, LASV entry inh inconclusive, Shiga toxin inh 65
COc1cccc(NC(=O)CSc2nnc(-c3cccs3)o2)c1	Marburg entry inh inconclusive (no result: Cycloheximide cs, AMA1 RON2 block, Shiga toxin inh)
Cc1csc(NC(=O)c2ccc(COc3ccccc3)o2)n1	Marburg entry inh inconclusive, Cycloheximide cs 48.8, AMA1 RON2 block inconclusive, Shiga toxin inh 89.6
O=C(Nc1ccc(NC(=O)C2CC2)nc1)c1cccnc1	none
COC(=O)[C@]1(C)N[C@H](CN(C)S(=O)(=O)c2ccc(F)cc2)[C@@H]2C(=O)N(C)C(=O)[C@@H]21	none (no result: Marburg entry inh, Cycloheximide cs, LASV entry inh, Shiga toxin inh)
CSc1ccc(NC(=O)c2cccnc2)cc1C#N	Shiga toxin inh 51
CCCc1cc2c(=O)c(-c3ccc4c(c3)OCCO4)coc2cc1OS(C)(=O)=O	Marburg entry inh inconclusive, Cycloheximide cs 56, LASV entry inh inconclusive, Shiga toxin inh 45
COc1ccc(CN(C(=O)CSc2nnc(-c3ccc(F)cc3)o2)c2ccc(F)cc2)cc1	LASV entry inh inconclusive
Cc1ccc(C(=O)Oc2cccc(NC(=O)c3ccccc3)c2)cc1C	Marburg entry inh inconclusive, Cycloheximide cs 16.4, LASV entry inh inconclusive
CC1=C(C(=O)OCc2ccc(C)cc2)C(c2ccccc2C(F)(F)F)CC(=O)N1 (stereo not given)	LASV entry inh inconclusive (no result: Cycloheximide cs, AMA1 RON2 block, Shiga toxin inh)
O=C(Nc1ccc(S(=O)(=O)Nc2ccccc2)cc1)C1COc2ccccc2O1 (stereo not given)	none
COc1ccc(NC(=O)c2ccc(NC(=O)c3cccs3)cc2)cc1	Marburg entry inh inconclusive, LASV entry inh inconclusive
CCC(=NC1CC1)c1c(O)n(C2CCCCC2)c(=O)[nH]c1=O	none
Nc1nonc1C(=O)N/N=C/c1cc(Br)ccc1O	Marburg entry inh inconclusive, Cycloheximide cs 32, LASV entry inh inconclusive, Shiga toxin inh 82
COc1cccc(C2(O)CC(C(F)(F)F)=NN2C(=O)c2ccccn2)c1 (stereo not given)	Marburg entry inh inconclusive, Cycloheximide cs 38, LASV entry inh inconclusive, Shiga toxin inh 65
CSc1nc2ccc(NC(=O)c3ccc(Cl)s3)cc2s1	none (no result: Marburg entry inh, LASV entry inh)
C#CCNC(=O)/C=C/c1ccc(OC)cc1	Cycloheximide cs 40, Shiga toxin inh 59
CCCn1c(SCc2ccc(Cl)cc2)nc2c1c(=O)[nH]c(=O)n2C	LASV entry inh 16µM
COc1cccc(C(=O)NCCSCc2ccccc2Cl)c1	Cycloheximide cs 13 (no result: Marburg entry inh, LASV entry inh)
C=CCOc1ccc(CNC(C)(C)C)cc1OC	none
COC(=O)c1c(-c2ccccc2)csc1NC1=NS(=O)(=O)c2ccccc21	Marburg entry inh inconclusive, Cycloheximide cs 62, LASV entry inh inconclusive, Shiga toxin inh active
Clc1ccc(-c2nnc(N3CCCC3)nn2)cc1	Marburg entry inh inconclusive, Cycloheximide cs 34, LASV entry inh inconclusive, Shiga toxin inh 145
O=C(O)c1cccc(NC(=O)c2ccccc2)c1	none (no result: Marburg entry inh, Cycloheximide cs, LASV entry inh, Shiga toxin inh)
CCn1cc2nc(SCC(=O)Nc3cccc(Cl)c3C)n(Cc3ccc(Cl)cc3)c(=O)c2n1	Marburg entry inh inconclusive (no result: Cycloheximide cs, AMA1 RON2 block, Shiga toxin inh)
CCSc1nnc(NC(=O)[C@@H](NC(=O)c2cccc(C)c2)C(C)C)s1	none
Cc1cc2nc(-c3ccc(SCC(=O)Nc4nccs4)nc3)[nH]c2cc1C	Cycloheximide cs 39, LASV entry inh inconclusive

High-throughput results (PubChem)
